The results in this text go back to the supplement of paper PMC10849652.

The full data set covers some 7,900 targets. This sample favours those with a hit. About 0.6% of all pairs of compound and target were hits. Unmarked numbers belong to inactive results.

Chain of UniProt Q8WYA6 (Q8WYA6 whole entry, looked up): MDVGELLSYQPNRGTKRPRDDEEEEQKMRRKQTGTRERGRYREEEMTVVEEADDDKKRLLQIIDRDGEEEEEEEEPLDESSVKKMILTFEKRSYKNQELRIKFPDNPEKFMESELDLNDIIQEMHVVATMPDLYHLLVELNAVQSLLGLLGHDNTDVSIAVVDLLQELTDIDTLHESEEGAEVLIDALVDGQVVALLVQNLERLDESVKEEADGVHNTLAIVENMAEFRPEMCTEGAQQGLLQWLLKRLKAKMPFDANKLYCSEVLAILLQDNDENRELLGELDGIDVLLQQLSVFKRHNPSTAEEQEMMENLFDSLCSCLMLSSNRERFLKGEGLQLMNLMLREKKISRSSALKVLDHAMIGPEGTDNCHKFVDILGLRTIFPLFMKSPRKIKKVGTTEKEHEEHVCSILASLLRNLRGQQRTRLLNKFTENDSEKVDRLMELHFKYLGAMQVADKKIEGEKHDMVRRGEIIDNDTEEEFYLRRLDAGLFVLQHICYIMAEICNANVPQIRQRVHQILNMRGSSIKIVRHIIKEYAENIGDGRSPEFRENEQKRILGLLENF
Chain of UniProt Q8NBI2 (Q8NBI2 whole entry, looked up): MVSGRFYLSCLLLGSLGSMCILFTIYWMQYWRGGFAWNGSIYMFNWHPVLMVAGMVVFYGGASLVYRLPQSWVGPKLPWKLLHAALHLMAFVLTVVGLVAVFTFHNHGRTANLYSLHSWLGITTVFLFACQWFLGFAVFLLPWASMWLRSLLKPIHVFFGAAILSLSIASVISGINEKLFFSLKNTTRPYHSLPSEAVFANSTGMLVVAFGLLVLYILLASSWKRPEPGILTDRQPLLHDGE
Chain of UniProt Q96FC9 (Q96FC9 whole entry, looked up): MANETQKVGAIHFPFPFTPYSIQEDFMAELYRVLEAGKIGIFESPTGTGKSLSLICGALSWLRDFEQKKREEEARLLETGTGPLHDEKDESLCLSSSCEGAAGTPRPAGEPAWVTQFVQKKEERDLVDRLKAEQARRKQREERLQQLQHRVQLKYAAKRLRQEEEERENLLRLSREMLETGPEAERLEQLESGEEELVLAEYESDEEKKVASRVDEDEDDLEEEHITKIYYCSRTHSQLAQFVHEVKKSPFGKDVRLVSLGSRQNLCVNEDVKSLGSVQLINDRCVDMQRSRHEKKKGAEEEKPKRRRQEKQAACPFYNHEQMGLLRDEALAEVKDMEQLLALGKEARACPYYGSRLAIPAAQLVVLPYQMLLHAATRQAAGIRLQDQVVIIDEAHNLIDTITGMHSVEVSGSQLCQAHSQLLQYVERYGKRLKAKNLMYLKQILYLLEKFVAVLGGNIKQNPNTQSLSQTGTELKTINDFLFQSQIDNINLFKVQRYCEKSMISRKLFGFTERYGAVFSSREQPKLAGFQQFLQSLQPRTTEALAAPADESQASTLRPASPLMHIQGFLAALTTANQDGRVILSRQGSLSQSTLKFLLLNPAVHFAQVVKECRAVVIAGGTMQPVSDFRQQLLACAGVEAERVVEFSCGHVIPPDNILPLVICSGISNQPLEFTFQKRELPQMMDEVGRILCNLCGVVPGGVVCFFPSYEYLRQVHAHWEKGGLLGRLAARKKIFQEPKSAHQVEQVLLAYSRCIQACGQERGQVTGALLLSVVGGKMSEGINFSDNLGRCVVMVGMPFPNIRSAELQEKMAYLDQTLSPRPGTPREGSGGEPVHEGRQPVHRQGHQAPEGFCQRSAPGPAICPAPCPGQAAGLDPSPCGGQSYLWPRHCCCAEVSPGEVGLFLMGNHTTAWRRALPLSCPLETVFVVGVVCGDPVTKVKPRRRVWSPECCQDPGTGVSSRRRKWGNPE
Chain of UniProt P0CG12 (P0CG12 whole entry, looked up): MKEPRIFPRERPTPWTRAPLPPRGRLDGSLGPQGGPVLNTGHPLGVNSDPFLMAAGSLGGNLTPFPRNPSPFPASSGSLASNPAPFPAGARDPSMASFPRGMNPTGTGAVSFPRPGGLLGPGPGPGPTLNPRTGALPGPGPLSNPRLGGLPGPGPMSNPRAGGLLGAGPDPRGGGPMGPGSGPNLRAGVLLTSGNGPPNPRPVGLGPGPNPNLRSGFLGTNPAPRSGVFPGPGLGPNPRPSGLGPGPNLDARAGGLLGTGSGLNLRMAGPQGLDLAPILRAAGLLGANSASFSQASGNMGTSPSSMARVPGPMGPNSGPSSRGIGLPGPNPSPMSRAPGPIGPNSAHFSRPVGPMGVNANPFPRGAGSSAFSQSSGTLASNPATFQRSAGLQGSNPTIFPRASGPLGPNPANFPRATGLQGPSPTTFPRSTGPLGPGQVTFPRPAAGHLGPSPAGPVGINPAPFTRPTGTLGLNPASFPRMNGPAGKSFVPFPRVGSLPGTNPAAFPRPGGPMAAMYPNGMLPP
Chain of UniProt Q3B7T1 (Q3B7T1 whole entry, looked up): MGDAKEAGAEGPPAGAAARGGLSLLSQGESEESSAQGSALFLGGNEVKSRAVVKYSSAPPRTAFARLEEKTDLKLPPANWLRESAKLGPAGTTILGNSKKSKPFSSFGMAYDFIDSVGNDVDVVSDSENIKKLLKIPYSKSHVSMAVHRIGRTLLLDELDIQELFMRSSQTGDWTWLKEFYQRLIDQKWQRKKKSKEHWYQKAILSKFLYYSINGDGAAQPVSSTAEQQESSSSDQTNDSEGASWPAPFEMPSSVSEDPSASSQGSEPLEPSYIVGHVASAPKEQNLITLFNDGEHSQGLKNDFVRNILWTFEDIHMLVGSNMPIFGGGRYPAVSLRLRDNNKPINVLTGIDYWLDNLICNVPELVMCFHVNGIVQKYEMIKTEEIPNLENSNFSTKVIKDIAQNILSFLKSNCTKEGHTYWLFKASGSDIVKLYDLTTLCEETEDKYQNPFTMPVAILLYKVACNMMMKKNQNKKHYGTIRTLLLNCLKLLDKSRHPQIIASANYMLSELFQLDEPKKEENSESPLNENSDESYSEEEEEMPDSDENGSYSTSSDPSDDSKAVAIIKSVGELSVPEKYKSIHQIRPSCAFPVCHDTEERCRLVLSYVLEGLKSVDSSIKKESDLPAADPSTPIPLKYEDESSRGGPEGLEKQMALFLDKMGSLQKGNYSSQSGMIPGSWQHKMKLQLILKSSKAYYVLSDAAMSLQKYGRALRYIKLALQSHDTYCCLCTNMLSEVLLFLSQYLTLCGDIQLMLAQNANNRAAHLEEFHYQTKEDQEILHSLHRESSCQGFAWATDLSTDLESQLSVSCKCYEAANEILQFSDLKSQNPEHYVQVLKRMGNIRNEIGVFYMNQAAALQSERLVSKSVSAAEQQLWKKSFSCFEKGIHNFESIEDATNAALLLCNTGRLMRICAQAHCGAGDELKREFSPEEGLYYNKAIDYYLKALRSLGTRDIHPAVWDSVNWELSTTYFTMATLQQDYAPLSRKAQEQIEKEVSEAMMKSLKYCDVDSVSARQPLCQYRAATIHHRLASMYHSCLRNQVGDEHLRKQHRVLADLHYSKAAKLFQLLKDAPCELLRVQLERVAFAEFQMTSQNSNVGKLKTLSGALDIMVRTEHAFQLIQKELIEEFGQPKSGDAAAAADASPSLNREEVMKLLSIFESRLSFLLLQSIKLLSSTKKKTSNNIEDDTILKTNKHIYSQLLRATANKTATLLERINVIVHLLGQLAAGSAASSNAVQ
Chain of UniProt Q9NSI2 (Q9NSI2 whole entry, looked up): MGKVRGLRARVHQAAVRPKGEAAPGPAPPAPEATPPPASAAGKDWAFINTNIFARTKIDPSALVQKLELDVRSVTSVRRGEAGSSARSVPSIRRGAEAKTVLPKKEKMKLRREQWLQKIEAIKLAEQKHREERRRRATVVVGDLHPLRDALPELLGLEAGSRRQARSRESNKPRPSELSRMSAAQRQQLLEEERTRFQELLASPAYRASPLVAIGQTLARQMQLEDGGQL
Chain of UniProt Q9NQZ7 (Q9NQZ7 whole entry, looked up): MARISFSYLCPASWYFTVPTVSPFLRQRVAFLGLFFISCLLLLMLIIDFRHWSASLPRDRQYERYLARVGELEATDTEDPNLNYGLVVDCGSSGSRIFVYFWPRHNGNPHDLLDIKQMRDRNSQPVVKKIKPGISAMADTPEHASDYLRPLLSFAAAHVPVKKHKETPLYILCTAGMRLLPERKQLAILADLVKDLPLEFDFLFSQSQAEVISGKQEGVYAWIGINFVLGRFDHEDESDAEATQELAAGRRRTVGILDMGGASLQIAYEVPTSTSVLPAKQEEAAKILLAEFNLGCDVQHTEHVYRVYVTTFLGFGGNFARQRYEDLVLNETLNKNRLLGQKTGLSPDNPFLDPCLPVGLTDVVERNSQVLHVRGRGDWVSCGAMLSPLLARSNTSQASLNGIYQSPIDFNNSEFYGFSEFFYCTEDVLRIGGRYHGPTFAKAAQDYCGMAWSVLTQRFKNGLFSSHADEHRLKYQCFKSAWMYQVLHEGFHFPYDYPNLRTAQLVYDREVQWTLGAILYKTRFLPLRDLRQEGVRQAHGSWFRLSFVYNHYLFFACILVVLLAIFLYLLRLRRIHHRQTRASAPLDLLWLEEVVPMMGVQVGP
Chain of UniProt O75822 (O75822 whole entry, looked up): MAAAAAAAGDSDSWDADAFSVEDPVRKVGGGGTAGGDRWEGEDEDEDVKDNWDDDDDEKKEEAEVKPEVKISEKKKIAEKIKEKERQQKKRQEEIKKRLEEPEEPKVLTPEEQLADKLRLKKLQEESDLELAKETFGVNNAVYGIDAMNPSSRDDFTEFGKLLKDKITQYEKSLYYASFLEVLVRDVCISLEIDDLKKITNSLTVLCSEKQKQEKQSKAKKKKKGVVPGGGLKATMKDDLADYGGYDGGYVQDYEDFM
Chain of UniProt P98173 (P98173 whole entry, looked up): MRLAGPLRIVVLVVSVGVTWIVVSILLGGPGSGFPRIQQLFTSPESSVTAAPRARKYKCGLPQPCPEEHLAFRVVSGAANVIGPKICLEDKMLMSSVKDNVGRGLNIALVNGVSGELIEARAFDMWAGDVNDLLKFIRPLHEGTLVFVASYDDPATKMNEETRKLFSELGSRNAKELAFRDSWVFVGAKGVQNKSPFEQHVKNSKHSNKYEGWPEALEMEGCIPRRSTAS

Compound in this assay: C1=CC=C(C=C1)[C@H](COC2=CC3=C(C=C2)NC(=O)N3)NC(=O)C4=CC=CN(C4=O)CC5=CC(=C(C=C5)F)F
The assay is described as follows: log2 fold change, soluble protein after heating vs DMSO (PISA); higher = thermal stabilisation; K562 cells, 10 uM, 30 min; active = over 0.2 and 3.5 SD of the protein, either way, in both replicates (recomputed). The gist of the method:
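Values are thermal stability changes relative to control samples and are taken from duplicates. They are stated as log2 fold changes. Before quantification by TMTpro 16plex LC-MS/MS with equalised channel sums, K562 cells at 2×10^6 cells/mL were treated with 10 μM compound for 30 min, heated in aliquots for 3 min across 48°C-58°C, pooled, extracted in PBS with 0.5% NP-40 at 4°C, and centrifuged at 21,000xg for 90 min to give the soluble supernatant.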
Regarding ENTPD7 (UniProt Q9NQZ7), the log2 fold change was 0.066.
The same measure for CYP24A1 (UniProt Q07973): 0.17; for DNM2 isoform 4 (UniProt P50570): 0.015.
Regarding DNAL1 (UniProt Q4LDG9), the log2 fold change is 0.146.
Take ELMO1 (UniProt Q92556): the log2 fold change was -0.085.
The same measure for FAM207A (UniProt Q9NSI2): 0.107; for FAM3A (UniProt P98173): -0.01.
On to EIF3J isoform 2 (UniProt O75822), for which the log2 fold change was 0.092.
Next, EDRF1 (UniProt Q3B7T1): 0.043; DDX11 (UniProt Q96FC9): -0.068.
Next, DERPC (UniProt P0CG12): 0; DOP1A (UniProt Q5JWR5): 0.203.
DYNC1I2 isoform 2 (UniProt Q13409): the log2 fold change was 0.028.
Take DUS3L (UniProt Q96G46): the log2 fold change is 0.073.
On to CTNNBL1 (UniProt Q8WYA6), for which the log2 fold change was 0.029.
Next, EIF2AK3 (UniProt Q9NZJ5): -0.473; CYB561A3 isoform 2 (UniProt Q8NBI2): 0.033; DENND1A isoform 6 (UniProt Q8TEH3): 0.152.
The same measure for FADS1 (UniProt F5GYH4): -0.216.
